Data on 39 compounds can be found in PubChem BioAssay AID1210 (NMMLSC, 2008).

Each structure is given as a SMILES string. Activity calls are given as the source filed them.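 Rule for the calls: active = blocks over 70% of labeled estradiol binding at 10 µM, or over a set limit at 100 nM; inactive = the rest.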

The target of one test is Estrogen receptor beta (Homo sapiens) (UniProt Q92731). Kind of test: ERbeta ligand binders by competition, primary screen, cell-based, Cos7 ERbeta-GFP, flow cytometry (AID 1210).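 Note: 0% = DMSO vehicle wells and 100% = complete loss of labeled estradiol signal.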 Conditions: fluorescent estrogen binding, at 10 µM, stronger effect = higher value. On the technique in general: In flow cytometry, cells or beads pass a laser one at a time.
Sequence of Estrogen receptor beta (Homo sapiens) (Q92731 whole entry, looked up): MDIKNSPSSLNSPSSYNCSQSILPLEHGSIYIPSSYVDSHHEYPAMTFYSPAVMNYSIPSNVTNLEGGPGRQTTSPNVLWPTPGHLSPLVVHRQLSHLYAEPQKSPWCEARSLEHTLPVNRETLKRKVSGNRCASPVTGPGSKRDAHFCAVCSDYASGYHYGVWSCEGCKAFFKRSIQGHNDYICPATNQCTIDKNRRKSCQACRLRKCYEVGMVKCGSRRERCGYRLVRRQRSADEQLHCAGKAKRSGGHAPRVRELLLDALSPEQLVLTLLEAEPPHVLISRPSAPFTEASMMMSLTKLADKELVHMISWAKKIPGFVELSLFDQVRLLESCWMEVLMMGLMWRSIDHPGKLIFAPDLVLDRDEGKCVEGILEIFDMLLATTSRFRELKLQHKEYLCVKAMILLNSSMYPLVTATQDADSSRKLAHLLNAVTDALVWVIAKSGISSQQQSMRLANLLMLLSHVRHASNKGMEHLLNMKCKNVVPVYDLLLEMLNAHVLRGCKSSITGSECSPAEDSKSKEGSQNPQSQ
Take `CCn1c(SCC(=O)Nc2cccc(F)c2)nnc1-c1cc2cc(Br)ccc2o1`: the inhibition (in general, the share of the control response that was lost under treatment) is 39% (inactive).
Same read-out and setting: then `Cc1nn(-c2ccccc2)c(C)c1NC(=O)Cc1cccs1`, with 67% (inactive).
On the same count and under the same terms, as for `C=CCn1c(SCC(=O)NC(=O)NCc2ccco2)nc2sc(CC)cc2c1=O`, the figure is 33% (inactive); as for `COc1cc(-c2nc3ccc4ccccc4c3c3c2CCC3)ccc1O`, 0% (inactive); as for `CC(=O)N1c2ccc3ccccc3c2C2C=CCC2C1c1ccc(Br)cc1` (stereo not drawn), 8% (inactive).
Turning to `O=C(Cc1cccs1)Nc1nnc(Cc2ccccc2)s1`, the inhibition is 18% (inactive).
Same read-out and setting: as for `O=C(Nc1ccc2nn(-c3ccccc3)nc2c1)c1ccc2c(c1)OCO2`, the figure is 27% (inactive); as for `CC1(C)OC(C)(C)/C(=C/Nc2ccc(O)cc2)C1=O`, 58% (inactive).
Still for that read-out and setting: as for `O=C(Cc1cccs1)Nc1ccc(-c2nnn(CC(=O)N3CCOCC3)n2)cc1`, the figure is 30% (inactive); as for `CSCCC(NC(=O)c1ccco1)C(=O)OCC(=O)Nc1sccc1C#N` (stereo not drawn), 6% (inactive); as for `Clc1ccc2nc(-c3ccccn3)c(Nc3ccc4c(c3)OCO4)n2c1`, 60% (inactive).
Regarding `Cc1ccc2c(c1)c(=O)c1c3n2CCN(C(=O)CCl)C3CC1` (stereo not drawn), the inhibition is 37% (inactive).
On the same count and under the same terms, then `Cc1ccc(C2=Nc3ccccc3N=C(c3ccco3)C2)c(O)c1`, with 2% (inactive).
Same read-out and setting: then `Oc1ccccc1C1=Nc2ccccc2N=C(c2cccs2)C1`, with 19% (inactive); and `CCNC(=O)c1ccc2c(c1)C1C3CCC(C3)C1C(c1ccccc1)N2` (stereo not drawn), with 29% (inactive); and `Nc1ccc(/C=C/C(=O)c2ccco2)cc1`, with 0% (inactive).
Consider `O=C(Nc1cccc2cccc(NC(=O)c3ccco3)c12)c1ccco1`, for which the inhibition is 24% (inactive).
Still for that read-out and setting: as for `O=C(COC(=O)CN1C(=O)c2ccccc2C1=O)Nc1ncc(Cl)cc1Cl`, the figure is 33% (inactive).
Same read-out and setting: as for `CC(=O)c1ccc(NCC(=O)N2CCN(c3ccccc3)CC2)cc1`, the figure is 72% (active).
The same measure, in the same setting: as for `N=C1C(c2nc3ccccc3[nH]2)=C(O)CN1c1ccc(CC(=O)O)cc1`, the figure is 26% (inactive); as for `COc1ccc(C2Nc3ccccc3C(=O)N2Cc2ccccc2)cc1Cn1nnc2ccccc21` (stereo not drawn), 38% (inactive); as for `Cc1sc2ncnc(SCC(=O)NC(=O)NCc3ccco3)c2c1C`, 47% (inactive).
As to `C[C@]12CC[C@@H]3c4ccc(O)cc4[C@@H](O)C[C@H]3[C@@H]1CC[C@@H]2O`, the inhibition was 74% (active).
With `O=C1NCCCC2c3cc(O)c4ccccc4c3OC12N1CCCCC1` (stereo not drawn), the inhibition was 56% (inactive).
On the same count and under the same terms, then `O=c1cc(O)c2c(=O)n(-c3ccccc3)c3c(c2o1)CCCCCC3`, with 59% (inactive).
The same measure, in the same setting: as for `CCOC(=O)c1c(C)oc2c1c(C=NC1CCS(=O)(=O)C1)c(O)c1ccccc12` (stereo not drawn), the figure is 38% (inactive); as for `Cc1ccc(C)n1-c1sccc1C(=O)O`, 18% (inactive); as for `O=c1c(OC2OC(CO)C(O)C(O)C2O)c(-c2ccc(O)c(O)c2)oc2cc(O)cc(O)c12` (stereo not drawn), 36% (inactive).
Still for that read-out and setting: as for `CCOc1ccc(CC2S/C(=N/c3ccccn3)NC2=O)cc1` (stereo not drawn), the figure is 16% (inactive); as for `O=C(Nc1ccccc1[N+](=O)[O-])C1=C(O)CCn2c1nc1ccccc12`, 37% (inactive).
For `O=C(Cc1ccccc1)Nc1ccc2oc(-c3cccnc3)nc2c1`, the inhibition was 65% (inactive).
On the same count and under the same terms, as for `CCC(=O)Nc1ccc(C(=O)Cn2nc(C(=O)O)c3ccccc3c2=O)cc1`, the figure is 64% (inactive).
On the same count and under the same terms, as for `O=S(=O)(Nc1ncnc2sc3c(c12)CCC3)c1ccc2ccccc2c1`, the figure is 12% (inactive).
Still for that read-out and setting: then `COc1ccc(N2Cc3cccc(C(=O)O)c3C2=O)cc1`, with 42% (inactive); and `O=C(Nc1sc2c(c1C(=O)O)CCC2)c1ccccc1`, with 46% (inactive).
Regarding `O=C(c1cccs1)N1N=C(c2ccc(O)cc2)CC1c1ccccc1` (stereo not drawn), the inhibition was 68% (inactive).
Same read-out and setting: then `Nc1ccc(-c2nc3c(Cl)c(N)ccc3[nH]2)cc1`, with 66% (inactive); and `COc1ccc(C(=O)N/N=C(\C)c2ccc3c(c2)C2C=CCC2C(c2ccccc2)N3)cc1` (stereo not drawn), with 67% (active).
On the same count and under the same terms, then `Cc1ccccc1NC(=O)CSc1nnc(-c2ccco2)c(-c2ccco2)n1`, with 31% (inactive).

The same test, now with this note: fluorescent estrogen binding, ligand binding inhibition, at 0.1 µM, stronger effect = higher value.
The compound `CCn1c(SCC(=O)Nc2cccc(F)c2)nnc1-c1cc2cc(Br)ccc2o1` had an inhibition of 12%.
Still for that read-out and setting: as for `Cc1nn(-c2ccccc2)c(C)c1NC(=O)Cc1cccs1`, the figure is 25%.
Same read-out and setting: then `C=CCn1c(SCC(=O)NC(=O)NCc2ccco2)nc2sc(CC)cc2c1=O`, with 10%.
Take `COc1cc(-c2nc3ccc4ccccc4c3c3c2CCC3)ccc1O`: the inhibition was 59%.
Take `CC(=O)N1c2ccc3ccccc3c2C2C=CCC2C1c1ccc(Br)cc1` (stereo not drawn): the inhibition was 3%.
Still for that read-out and setting: as for `O=C(Cc1cccs1)Nc1nnc(Cc2ccccc2)s1`, the figure is 29%; as for `O=C(Nc1ccc2nn(-c3ccccc3)nc2c1)c1ccc2c(c1)OCO2`, 14%.
The compound `CC1(C)OC(C)(C)/C(=C/Nc2ccc(O)cc2)C1=O` came in with an inhibition of 58%.
The same measure, in the same setting: as for `O=C(Cc1cccs1)Nc1ccc(-c2nnn(CC(=O)N3CCOCC3)n2)cc1`, the figure is 2%.
For the compound `CSCCC(NC(=O)c1ccco1)C(=O)OCC(=O)Nc1sccc1C#N` (stereo not drawn), the inhibition was found to be 28%.
Still for that read-out and setting: as for `Clc1ccc2nc(-c3ccccn3)c(Nc3ccc4c(c3)OCO4)n2c1`, the figure is 2%; as for `Cc1ccc2c(c1)c(=O)c1c3n2CCN(C(=O)CCl)C3CC1` (stereo not drawn), 33%; as for `Cc1ccc(C2=Nc3ccccc3N=C(c3ccco3)C2)c(O)c1`, 29%.
Still for that read-out and setting: then `Oc1ccccc1C1=Nc2ccccc2N=C(c2cccs2)C1`, with 17%; and `CCNC(=O)c1ccc2c(c1)C1C3CCC(C3)C1C(c1ccccc1)N2` (stereo not drawn), with 58%.
Still for that read-out and setting: then `Nc1ccc(/C=C/C(=O)c2ccco2)cc1`, with 37%; and `O=C(Nc1cccc2cccc(NC(=O)c3ccco3)c12)c1ccco1`, with 22%.
`O=C(COC(=O)CN1C(=O)c2ccccc2C1=O)Nc1ncc(Cl)cc1Cl` registered an inhibition of 16%.
Regarding `CC(=O)c1ccc(NCC(=O)N2CCN(c3ccccc3)CC2)cc1`, the inhibition was 41%.
For the compound `N=C1C(c2nc3ccccc3[nH]2)=C(O)CN1c1ccc(CC(=O)O)cc1`, the inhibition was determined as 21%.
Same read-out and setting: as for `COc1ccc(C2Nc3ccccc3C(=O)N2Cc2ccccc2)cc1Cn1nnc2ccccc21` (stereo not drawn), the figure is 45%; as for `Cc1sc2ncnc(SCC(=O)NC(=O)NCc3ccco3)c2c1C`, 14%; as for `C[C@]12CC[C@@H]3c4ccc(O)cc4[C@@H](O)C[C@H]3[C@@H]1CC[C@@H]2O`, 56%.
The same measure, in the same setting: as for `O=C1NCCCC2c3cc(O)c4ccccc4c3OC12N1CCCCC1` (stereo not drawn), the figure is 27%; as for `O=c1cc(O)c2c(=O)n(-c3ccccc3)c3c(c2o1)CCCCCC3`, 2%.
The same measure, in the same setting: then `CCOC(=O)c1c(C)oc2c1c(C=NC1CCS(=O)(=O)C1)c(O)c1ccccc12` (stereo not drawn), with 11%; and `Cc1ccc(C)n1-c1sccc1C(=O)O`, with 26%.
The compound `O=c1c(OC2OC(CO)C(O)C(O)C2O)c(-c2ccc(O)c(O)c2)oc2cc(O)cc(O)c12` (stereo not drawn) gave an inhibition of 46%.
Still for that read-out and setting: as for `CCOc1ccc(CC2S/C(=N/c3ccccn3)NC2=O)cc1` (stereo not drawn), the figure is 15%; as for `O=C(Nc1ccccc1[N+](=O)[O-])C1=C(O)CCn2c1nc1ccccc12`, 46%; as for `O=C(Cc1ccccc1)Nc1ccc2oc(-c3cccnc3)nc2c1`, 20%.
Same read-out and setting: then `CCC(=O)Nc1ccc(C(=O)Cn2nc(C(=O)O)c3ccccc3c2=O)cc1`, with 1%; and `O=S(=O)(Nc1ncnc2sc3c(c12)CCC3)c1ccc2ccccc2c1`, with 31%; and `COc1ccc(N2Cc3cccc(C(=O)O)c3C2=O)cc1`, with 32%.
`O=C(Nc1sc2c(c1C(=O)O)CCC2)c1ccccc1`: the inhibition is 35%.
As to `O=C(c1cccs1)N1N=C(c2ccc(O)cc2)CC1c1ccccc1` (stereo not drawn), the inhibition turned out to be 23%.
Still for that read-out and setting: then `Nc1ccc(-c2nc3c(Cl)c(N)ccc3[nH]2)cc1`, with 32%; and `COc1ccc(C(=O)N/N=C(\C)c2ccc3c(c2)C2C=CCC2C(c2ccccc2)N3)cc1` (stereo not drawn), with 66%.
Same read-out and setting: then `Cc1ccccc1NC(=O)CSc1nnc(-c2ccco2)c(-c2ccco2)n1`, with 27%.
